IEC-6 tox: cytotoxicity in IEC-6 intestinal epithelial cells, primary screen, cytotoxicity control for KLF5 inhibitor project, cell-based, luminescence; IEC-6 cytotoxicity, luminescence viability; inhibition, % at 5 µM; hit rate 0.78% among 290,000; in the data active = inhibition above about 22%;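 note: 0% = plate median of test compound wells and 100% = cytotoxic reference compound wells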
GPR7 antagonist: GPR7 receptor antagonists, primary screen, cell-based, fluorescence, single concentration; GPR7-expressing cells, fluorescence antagonist assay; AID 1861, 2009; inhibition, % at 4.4 µM; Neuropeptides B/W receptor type 1 (Homo sapiens), P48145; hit rate 1.1% among 290,000; in the data active = inhibition above about 16%, passing the limit was not always enough;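 note: cells stimulated with the agonist NPW; 0% = agonist with vehicle and 100% = vehicle without agonist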
Target sequence (P48145 whole entry, looked up): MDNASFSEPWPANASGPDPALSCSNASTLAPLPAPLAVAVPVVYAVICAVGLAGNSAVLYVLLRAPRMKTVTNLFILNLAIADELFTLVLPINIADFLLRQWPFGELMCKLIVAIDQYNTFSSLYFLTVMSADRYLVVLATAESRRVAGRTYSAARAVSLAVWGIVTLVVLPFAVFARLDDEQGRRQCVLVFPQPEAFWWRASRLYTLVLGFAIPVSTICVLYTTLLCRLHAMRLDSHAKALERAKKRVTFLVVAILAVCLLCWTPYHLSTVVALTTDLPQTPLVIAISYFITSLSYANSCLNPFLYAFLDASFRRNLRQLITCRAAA
Ba/F3 V617F tox: reduced viability of JAK2V617F-dependent Ba/F3 cells, primary screen, JAK2V617F inhibitor project, cell-based, Ba/F3 EpoR-JAK2V617F, luminescence. ATP luminescence. inhibition, % at 5.6 µM. hit rate 1.1% among 220,000. AID 1446, 2008;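 active = inhibition above the campaign mean plus 3 SD over all tested compounds, cut at about 24% in these data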;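 note: cytokine-independent growth of Ba/F3 cells driven by EpoR plus mutant JAK2; 0% = DMSO-treated cells and 100% = JAK inhibitor I control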
DNA FID counter: compounds displacing fluorescent DNA intercalator, primary screen, artefact control for HCV NS3 helicase inhibitor project, biochemical, FID fluorescence. DNA fluorescent intercalator displacement. inhibition, % at 7.9 µM. hit rate 0.17% among 290,000. AID 1845, 2009; in the data active = inhibition above about 37%;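 note: 0% = vehicle and 100% = reference compound; higher means more ethidium bromide displaced from hairpin DNA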
KLF5 inhibitor: KLF5 expression inhibitors, primary screen, DLD-1 cells, luminescence | DLD-1 KLF5 promoter-luciferase reporter | inhibition, % at 5 µM | hit rate 0.23% among 290,000 | AID 1700, 2009;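 active = inhibition above a per-plate limit of that plate's mean compound inhibition plus 3 SD, cut at about 60% in these data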;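 note: 0% = DMSO wells and 100% = LY294002 at 200 µM; higher means less KLF5 promoter-driven luciferase light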
BaF3 parental: parental Ba/F3 cell viability inhibition, counter-screen for JAK2V617F inhibitor project, murine pro-B, CellTiter-Glo luminescence | CellTiter-Glo ATP luminescence | inhibition, % at 5.6 µM | hit rate 1.1% among 220,000 | AID 1486, 2009;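 active = inhibition above a per-campaign cutoff, the mean inhibition of all tested compounds plus 3 SD, cut at about 27% in these data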;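 note: 0% = DMSO wells and 100% = JAK Inhibitor I control wells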
Starred values were filed as active, the others as inactive; . = not tested or not shown. Most compounds without a hit are left out; they make up all but 2.6% or so of the library.

SMILES | IEC-6 tox | GPR7 antagonist | Ba/F3 V617F tox | DNA FID counter | KLF5 inhibitor | BaF3 parental
COc1cccc(OCc2ccc(C(=O)NCC3CCCO3)cc2)c1 (configuration not stated) | -5 | -3 | 1 | -22 | 2 | 6
CC(=O)Nc1ccc(S(=O)(=O)NCc2ccncc2)cc1 | -4 | -5 | 32* | 11 | -3 | 37*
COc1ccc(OC)c(CCNC(=O)Cn2sc3nc(C)cc(C)c3c2=O)c1 | -8 | 16* | -3 | -20 | -22 | 4
Cc1cc(N(CN2CCCC2=O)C(=O)c2ccc(F)cc2)no1 | 4 | -13 | 3 | 1 | -29 | 10
CC(C)Oc1ccc(C(=O)NCCNC(=O)c2ccco2)cc1 | 4 | 1 | . | -4 | -10 | .
CC12CN3CCN(CC(C3)/C1=N/N=C/c1cccc([N+](=O)[O-])c1)C2 | 5 | -14 | 0 | 1 | -13 | -4
Cc1nc(C(=O)NNC(=O)c2ccc(Cl)cc2)c(C(F)(F)F)o1 | 8 | -11 | -4 | -4 | 2 | 31*
Cc1c(OCC(=O)NC2CC(C)(C)NC(C)(C)C2)ccc2c1oc(=O)c1ccccc12 | 6 | -7 | . | 32 | -20 | .
Cc1cc(C)c(S(=O)(=O)/N=C2/C=C(Sc3ncn[nH]3)C(=O)c3ccccc32)cc1C | 14 | -14 | 41* | -5 | -1 | 7
O=C(NCCC1=CCCCC1)c1ccc(Cl)c(S(=O)(=O)N2CCOCC2)c1 | 6 | -2 | 2 | -23 | 5 | 7
O=C(C1Cc2ccccc2CN1C(=O)c1ccccc1)N1CCN(c2ccccc2)CC1 (configuration not stated) | 1 | -5 | 58* | -34 | 4 | 47*
O=S(=O)(Nc1cccnc1)c1ccc2c(c1)OCCO2 | -5 | 20* | -3 | -2 | -25 | 3
C(=N\Nc1nc(Nc2ccccc2)nc(Nc2ccccc2)n1)/c1ccncc1 | 3 | 3 | 0 | -3 | -9 | 5
c1ccc(CCNc2ncnc3sccc23)nc1 | 2 | -9 | 6 | -2 | -41 | 13
COc1ccc(CCNCC(O)COc2ccc(OC)cc2C(C)(C)C)cc1 (configuration not stated) | 1 | 18 | . | 43* | -8 | .
CN1CCN(c2ccccc2NC(=O)COc2ccc(Cl)cc2)CC1 | 1 | 10 | . | 5 | -13 | .
CC(C)c1ccc(CN2CC(C(=O)Nc3ccccc3)CC2=O)cc1 (configuration not stated) | -5 | 17* | -2 | -31 | -34 | 4
Cc1cc(OCC(O)CNC(C)c2ccccc2)ccc1C(C)C (configuration not stated) | 1 | 12 | . | 41* | -12 | .
CCOC(=O)C1=C(CNCc2ccc(C)cc2)NC(=O)NC1c1ccc(OC)cc1 (configuration not stated) | 16 | -12 | 52* | -35 | 11 | 28*
Cc1ccc(NC(=O)C2CC(=O)Nc3ncnn32)c(C)c1 (configuration not stated) | -6 | -10 | -2 | -3 | -51 | -12
CCCCCC(=O)NC(NC(=S)N1CCOCC1)C(Cl)(Cl)Cl (configuration not stated) | 4 | -7 | 3 | -8 | -22 | 6
CCN(CC)c1ccc(/C=N/N2CCN(Cc3cccc4ccccc34)CC2)c(O)c1 | -1 | -1 | 1 | 1 | 15 | 6
CC12Cc3ccc4ccccc4c3C=C1C[N+](C)(C)C2 (configuration not stated) | 3 | -12 | 27* | 5 | -12 | 40*
Fc1cc(F)cc(NC(=S)N2CCN(c3ncccn3)CC2)c1 | 3 | -10 | 36* | -3 | -1 | 27*
c1ccc(-c2cn(-c3ccccc3)c3[n+]2CCS3)cc1 | -2 | -7 | 69* | 7 | -8 | 63*
CCC(=O)Nc1ccccc1C(=O)OCC(=O)c1ccc2ccccc2c1 | -3 | 19* | -4 | -13 | -24 | -1
NC(=O)C[n+]1cccc2ccccc21 | -5 | -4 | 0 | 1 | -19 | 0

Screens as filed in PubChem BioAssay.
